Source: PubChem BioAssay (Center for Chemical Genomics, University of Michigan)
Shown is part of a subset that was picked to be rich in hits.
Dicer processing: blocks human Dicer maturation of pre-miR-21 | Q9UPY3 | 47,000 compounds, 6% hits | cat-ELCCA pre-miR-21 Dicer processing, chemiluminescence; hits give high values | z-score at 25 µM; in the data active means z-score above about 3, passing the limit was not always enough;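 further: plate controls were vehicle for no effect and no enzyme for full effect; higher signal means more uncleaved substrate so more Dicer inhibition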
Active calls of the source: *.

SMILES	Dicer processing
O=C(CSC1=NCCCCC1)c1ccc([N+](=O)[O-])cc1	-2.1
CC(C)(C)C(=O)/C(C#N)=C/c1c(Cl)cccc1Cl	-0.78
CCOC(=O)/C(C)=N/Nc1ccc(F)cc1	0.97
C=CCn1c(CSc2nc(-c3ccccc3)cn2-c2ccc(OC)cc2OC)n[nH]c1=S	3.4*
Cc1ccccc1CSc1nc2c(c(=O)n(C)c(=O)n2C)n1C	5.2*
CSC(N)=Nc1ccccc1	1.6
COc1ccc(C2CC(c3ccccc3O)=NN2)cc1 (stereo not drawn)	4.2*
O=C(N/N=C/C=C/c1ccccc1)N/N=C/C=C/c1ccccc1	-0.35
CCOC(=O)Cn1c(=O)c(C(=O)NC(=O)OCC)cn(Cc2cccs2)c1=O	-0.94
Cc1ccc(C2CC(C(F)(F)F)n3nc(C(=O)N4CCCCC4)c(Cl)c3N2)cc1 (stereo not drawn)	0.49
O=c1nc(/C=C/c2ccc(-c3ccc(F)c(Cl)c3)o2)cc(C(F)(F)F)[nH]1	0.21
CCOC(=O)C1CCCN(C(=O)Cn2cnc3c2c(=O)n(C)c(=O)n3C)C1 (stereo not drawn)	7.2*
COC(=O)C1=NOC2C(=O)N(c3ccc(F)cc3)C(=O)C12 (stereo not drawn)	1.5
COc1ccc(OCC(O)CNC2CCN(c3ncnc4scc(-c5ccccc5)c34)CC2)cc1 (stereo not drawn)	-0.98
O=C(Nc1ccccc1Sc1nc2ccc(Cl)cc2s1)c1ccc(F)cc1	-3.8
O=C1/C(=C/c2ccc3c(c2)OCO3)CCCc2ccccc21	-1.7
CCOc1ccc(S(=O)(=O)Nc2ccc3oc(C)c(C(=O)OCCOC)c3c2)cc1	0.74
O=C(Oc1nnc(SCCS(=O)(=O)c2ccc(F)cc2)n1C1Cc2ccccc2C1)c1cccs1	-1.3
CCSc1nnc2c(n1)OC(c1ccccc1OC)Nc1ccccc1-2 (stereo not drawn)	-0.24
Nc1cc(Cl)c(-n2cccc2)cc1Oc1ccc(Cl)cc1	1.6
CCOc1cc(C2C(C(=O)OCC(C)C)=C(C)NC3=C2C(=O)CC(c2cccs2)C3)ccc1O (stereo not drawn)	0.87
O=C(Nc1cccc2cccnc12)c1ccco1	-2.8
COc1ccc2c(O)c(-c3ccccc3)c(=O)[nH]c2c1	1.4
Cn1c2c(c(=O)[nH]c1=O)C(c1ccc(F)cc1)C1=C(N2)c2ccccc2C1=O (stereo not drawn)	-0.29
NC(=O)CN1C(=O)C(O)(CC(=O)c2cccc(N)c2)c2ccccc21 (stereo not drawn)	-1.4
SMILES	Dicer processing
O=S(=O)(c1ccc2ccccc2c1)N1CCCCC1	1.2
CCOC(=O)C(NC(C)=O)(OC)C(F)(F)F (stereo not drawn)	0.54
Cc1ccc(C(=O)Nc2ccccc2Sc2ccc(Cl)cc2[N+](=O)[O-])cc1C	-0.18
CCCCCSc1nncc(=O)[nH]1	4.2*
CCOc1ccc(Cl)cc1S(=O)(=O)NCc1ccccn1	0.45
CCN1C(=O)C2(/C(=C(/O)c3ccc(C)cc3)C(=O)C(=O)N2CCCN2CCOCC2)c2ccccc21 (stereo not drawn)	2.2
COc1cc2ccccc2cc1C(=O)Nc1sc2c(c1C#N)CCC2	2.8
O=C(CSc1nc2sc3c(c2c(=O)[nH]1)CCCC3)NCCN1CCOCC1	3.9*
O=c1[nH]c(-c2ccccc2)nc(=S)[nH]1	2
C=CCN1C(=O)NC2C1N(S(C)(=O)=O)CCN2S(C)(=O)=O (stereo not drawn)	5.8*
COc1cc(OC)c2c(c1)C1C=CCC1C(c1ccc(Br)cc1)N2 (stereo not drawn)	2.7
COC(=O)C1=C(C)NC2=C(C(=O)CCC2)C1c1ccc(C#Cc2ccccc2)s1 (stereo not drawn)	3.1*
Cc1ccc(Cl)cc1N1C(=O)CC(C)(C)CC1=O	7.2
Cc1ccc(C(=O)Cn2c(C)[n+](C)c3ccccc32)cc1	-0.17
Cc1ccc(C2CC(=O)C3=C(C2)Nc2ccccc2NC3c2coc3ccc(Cl)cc3c2=O)cc1 (stereo not drawn)	-0.43
COc1cc(C2Nc3ccccc3-c3cc(C)nn32)ccc1O (stereo not drawn)	0.37
CN1C(=O)C2(/C(=C(/O)c3ccc(F)cc3)C(=O)C(=O)N2CCCN2CCOCC2)c2ccccc21 (stereo not drawn)	0.07
Nc1ccccc1-c1nc(-c2ccc(Cl)cc2)no1	-0.26
O=C1CC(SCc2ccc(Cl)cc2)C(=O)N1c1ccccc1 (stereo not drawn)	-5.8
Cc1ccc2oc(-c3ccc(N)cc3O)nc2c1	0.56
CC(=O)Nc1ccc(NC(=O)CCCC(=O)O)cc1	-2.4
c1ccc2c(c1)CCCN2c1nc(N2CCCC2)nc(N2CCOCC2)n1	-1.2
O=C(CCc1ccncc1)NNC(=O)N1Cc2ccccc2Oc2ccc(Cl)cc21	3.1*
CSCC(CSC)OC(=O)Nc1ccccc1	0.67
Clc1cc(Cl)cc(-c2nnnn2Cc2ccccc2)c1	1.6
SMILES	Dicer processing
O=S(=O)(c1ccc(F)cc1)N1CCc2[nH]c3ccc(F)cc3c2C1	-1.1
COc1ccc(S(=O)(=O)N2CCSC2c2ccccc2)cc1 (stereo not drawn)	2.1
CCOC(=O)/C(C#N)=C/N1CCN(c2ccc(C(F)(F)F)cc2[N+](=O)[O-])CC1	-0.59
Cc1c(N)ccc2[nH]c(-c3ccc(N)cc3)nc12	6.3*
COC(=O)c1sc(=S)sc1C(=O)OC	3.8*
O=C(Nc1nncs1)c1ccncc1	-2.3
O=C(NC(=S)Nc1ccccc1Cl)c1cnn2c(C(F)(F)F)cc(C(F)(F)F)nc12	0.93
COc1ccc(/C=C(\C#N)c2ccc([N+](=O)[O-])cc2)cc1[N+](=O)[O-]	3.5*
COC(=O)Nc1c(-c2ccccc2)nc2ccccn12	-0.09
O=C(O)CC(Sc1nc2sc3c(c2c(=O)[nH]1)CCCC3)C(=O)O (stereo not drawn)	-0.14
NC(=O)CSc1nnnn1-c1ccccc1	4.9*
CCc1ccc(C2C(C#N)=C(N)Oc3n[nH]c(-c4ccc5c(c4)OCO5)c32)cc1 (stereo not drawn)	-4.8
CCOC(=O)c1c(NC(=O)Nc2cc(OC)ccc2Cl)sc2c1CCN(C)C2	3.4*
c1csc(-c2nnc(N3CCOCC3)c3ccccc23)c1	0.89
COc1ccccc1N1C(=O)CS/C1=N\N=C\c1ccccc1O	5.7
CCCCN(c1nc(C)cc(OC)n1)S(=O)(=O)c1ccc(C)cc1	0.7
CCOC(=O)N/N=C(/CN1C(=O)c2ccccc2C1=O)c1ccc(C(F)(F)F)cc1	-2.4
Cc1ccc(S(=O)(=O)N2CCCC2=O)cc1	-1.3
O=C(c1cccnc1)N(c1ccc2oc(=O)sc2c1)S(=O)(=O)c1cccc2cccnc12	4.1*
Nc1nonc1-n1nnc(C(=O)O)c1-c1cccc2ccccc12	2
COC(=O)c1ccc(C2c3c(oc4ccccc4c3=O)C(=O)N2Cc2ccc3c(c2)OCO3)cc1 (stereo not drawn)	1.3
Cc1ccc(NC(=O)CCS(=O)(=O)Cc2ccccc2)c(Br)c1	4.5*
NC(=S)CS(=O)(=O)Cc1cccc(C(F)(F)F)c1	-0.83
Cc1nn(C)c(-c2nc(-c3ccc(C(F)(F)F)cc3)no2)c1[N+](=O)[O-]	-0.27
CC(C)S(=O)(=O)c1csc(C(N)=O)c1Cl	-2
SMILES	Dicer processing
CN1C(=O)CC(c2ccsc2)Sc2ccccc21 (stereo not drawn)	0.73
CCc1ccc(C2=NN(C(=O)CCCC(=O)O)C(c3ccc(Cl)cc3)C2)cc1 (stereo not drawn)	-0.11
Cc1nc(-c2ccc(Cl)cc2)sc1-c1ccnc(SCC(=O)Nc2ccc3c(c2)OCO3)n1	-0.45
COc1ccc(OCc2c(C#N)c3ccccc3n2C)cc1	0.02
COc1cccc(CN(C)C)c1O	-1.3
CCCCCCn1c(C2CC(=O)N(c3ccccc3)C2)nc2ccccc21 (stereo not drawn)	2.2
CSc1cccc(NC(=S)Nc2ccccn2)c1	0.55
COc1cc(OC)cc(C(=O)Nc2nc3c(s2)CCc2cc(OC)ccc2-3)c1	0.56
CN(C)c1nc(Oc2ccc(=O)n(C)n2)nc(N2CCOCC2)n1	-1
Cc1nn(C)c(Oc2ccc(F)cc2)c1[N+](=O)[O-]	-2.6
